Bioassay records deposited in PubChem by The Scripps Research Institute Molecular Screening Center.
An excerpt weighted towards active compounds, which were near 3.4% of everything screened.
TEAD-YAP inh – TEAD-YAP interaction inhibition; HEK-TIYL cells, TEAD-Gal4/YAP UAS-luciferase luminescence; AID 1259422; 1.4% of 640,000 active; inhibition, % at 9.12 µM; in the data active = inhibition above about 32%;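 note: 0% = median of test compound wells and 100% = reference inhibitor wells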
FBW7 activator – human FBW7 E3 ligase activation, primary screen | Q969H0 | AlphaScreen FBW7–phospho-cyclin E peptide binding, activator screen | normalized activity (activation), % at 26.1 µM | 0.13% of 650,000 active | AID 1259310; in the data active = normalized activity above about 1.9%;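 note: purified mutant Fbw7 with reduced substrate affinity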
GPR151 ag – activators of human GPR151; activation, % at 11.2 µM; Q8TDV0; AID 1508602; PathHunter beta-arrestin GPR151 cells, luminescence; 1% of 650,000 active; in the data active = activation above about 4.9%;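 note: 0% = median of compound wells and 100% = cells with positive control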
Target sequence (Q8TDV0 whole entry, looked up): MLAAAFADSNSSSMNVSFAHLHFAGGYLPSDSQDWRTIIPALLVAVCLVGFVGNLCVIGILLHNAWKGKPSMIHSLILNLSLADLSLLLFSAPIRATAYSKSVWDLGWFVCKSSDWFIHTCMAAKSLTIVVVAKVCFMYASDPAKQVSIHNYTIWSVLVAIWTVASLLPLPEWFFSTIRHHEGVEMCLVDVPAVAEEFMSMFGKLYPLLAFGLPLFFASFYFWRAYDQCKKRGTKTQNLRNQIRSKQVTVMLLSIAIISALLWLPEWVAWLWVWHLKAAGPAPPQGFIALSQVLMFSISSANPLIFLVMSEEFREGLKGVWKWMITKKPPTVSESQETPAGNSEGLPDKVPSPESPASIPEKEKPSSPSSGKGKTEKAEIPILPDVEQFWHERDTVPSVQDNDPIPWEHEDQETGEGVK
MITF inh – blocks human microphthalmia-associated transcription factor; O75030; AlphaScreen MITF homodimerization, bead proximity signal; inhibition, % at 2.6 µM; 0.91% of 650,000 active; AID 1259374; in the data active = inhibition above about 50%;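 note: 0% = vehicle wells with protein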
MITF confirm – confirmation of human MITF inhibitors. AlphaScreen MITF homodimerization, biotin/His-MITF beads. shares compounds with MITF inh. 16% of 4,700 active. inhibition, % at 2.6 µM. AID 1259372;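 active = inhibition above a cutoff derived from the DMSO control wells, cut at about 28% in these data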;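 note: 0% = MITF dimer wells with DMSO only; inhibitors lower the bead chemiluminescence by keeping MITF from dimerizing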
AlphaScreen DR – counter-screen: compounds optically interfering with AlphaScreen; 6% of 480 active; AID 1259373; AlphaScreen optical interference counterscreen, cell-free; shares compounds with MITF inh; IC50, µM; call rule not given here
AlphaScreen intf2 – AlphaScreen optical interference, counter-screen. inhibition, % at 2.6 µM. LysRS AlphaScreen counterscreen, signal interference, triplicate. 7.6% of 4,700 active. shares compounds with MITF inh;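 active = inhibition above a cutoff derived from the DMSO control wells, cut at about 30% in these data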
Active calls of the source: *; · = no result shown.

SMILES	TEAD-YAP inh	FBW7 activator	GPR151 ag	MITF inh	MITF confirm	AlphaScreen intf2	others
CCc1nnc(NS(=O)(=O)c2ccc(NC(=O)COc3ccccc3)cc2)s1	4.3	-0.1	0.1	65.4*	-3.5	-3.0
O=C1CCCN1CCCNc1ccc(Cl)nn1	0.8	-0.2	-1.5	83.7*	7.6	9.0
CCOc1ccccc1CN1CCC(N2CCOCC2)CC1	-5.6	-0.1	-0.8	50.3	·	·
O=C1CSC(=S)N1CCCCCCN1C(=O)CSC1=S	-4.6	-0.2	-0.4	-17.0	·	·
Cc1ccc(Nc2c([N+](=O)[O-])c(=O)oc3ccccc23)cc1	-0.5	0.4	-0.1	10.0	·	·
CN1CCN(C(=O)c2ccc(-c3nc(Nc4ccccc4)c4ncn(C5CCCCC5)c4n3)cc2)CC1	-13.8	0.0	0.6	75.4*	40.5*	3.4	AlphaScreen DR=>7.63
CCN1CCN(CCCOc2ccc([N+](=O)[O-])cc2)CC1	12.8	-0.2	0.2	66.2*	7.5	16.4
O=C(O)CCN1C(=O)C(=O)/C(=C(\O)c2ccccc2)C1c1ccccc1Cl (configuration not stated)	6.7	-0.1	-0.1	5.4	·	·
N#Cc1c(-c2ccc(Cl)cc2)cc(-c2ccccc2)nc1N	2.0	0.0	-0.4	10.0	·	·
c1ccc(-c2ccc(OCCCn3cncn3)cc2)cc1	-27.2	-0.1	-0.3	60.9*	7.0	12.4
c1cc(NC2CCCNC2)n2ncc(-c3ccoc3)c2n1 (configuration not stated)	-62.5	0.1	1.0	68.2*	10.9	16.6
O=C(O)c1cc(N/N=C/c2ccc(N3CCOCC3)s2)ccc1Cl	-16.3	-0.1	-0.9	75.5*	59.7*	21.4	AlphaScreen DR=>7.09
CCOc1cc(CN2CCN(C3CCCCC3)CC2)ccc1OC	-2.0	0.0	0.4	64.5*	5.6	17.5
O=C(c1ccccc1F)N1CCN(Cc2ccc(Cl)cc2)CC1	18.3	0.0	-2.0	55.8*	13.0	11.1
COCCNCCCCOc1ccc(Cl)c(Cl)c1	4.1	0.6	0.1	57.5*	-0.6	-5.3
O=C(O)c1cccc2c1C(=O)N(c1ccccc1)C2	-4.7	-0.1	-2.1	71.8*	71.6*	13.4	AlphaScreen DR=>6.31
Clc1ccccc1CN1CCN(Cc2cccnc2)CC1	-3.4	-0.2	-0.6	82.6*	9.6	12.3
COc1ccccc1N1CCN(C2CCN(Cc3ccc([N+](=O)[O-])cc3)CC2)CC1	14.0	-0.2	-1.2	56.6*	-7.5	-5.0
COc1ccc(NC(=O)c2ccc(N3CC4CC(C3)c3cccc(=O)n3C4)c(NC(=O)c3ccc(F)cc3)c2)cc1OC (configuration not stated)	0.9	0.0	-1.0	-7.1	·	·
CC1CCCC(N2CCN(C3CCN(Cc4ccccc4)CC3)CC2)C1 (configuration not stated)	12.0	0.0	0.1	34.4	·	·
CCOC(=O)c1c(C)n(C)c2ccc(OCC(O)CN3CCCCC3)cc12 (configuration not stated)	0.8	0.1	1.9	53.7*	-6.5	0.8
CN1/C(=C2/SC(=Nc3ccc(C4CCCCC4)cc3)N(c3ccccc3)C2=O)Sc2ccccc21	4.6	0.1	0.4	-1.4	·	·
Cc1cc(NC(=O)/C=C/c2ccc3c(c2)OCO3)n(-c2nc3ccccc3[nH]2)n1	-3.5	0.3	-0.4	17.3	·	·
NCC1OC(=O)C(Oc2ccccc2)=C1Br (configuration not stated)	15.1	-0.6	0.2	58.6*	77.3*	-18.4	AlphaScreen DR=>6.48
Cc1ccc(OCc2ccc(F)cc2)c(C=O)c1	-23.5	0.1	0.7	-11.0	·	·
CCn1c(SCC(=O)Nc2ccc(OC)cc2)nnc1-c1cccs1	10.0	0.2	0.8	5.3	·	·
O=C(CCC(=O)c1cccs1)Nc1ccc(N2CCOCC2)cc1	-7.7	0.5	-2.4	2.9	·	·
Cc1cc(C)cc(N2C(=O)CS(=O)(=O)C2c2cccc(Br)c2)c1 (configuration not stated)	7.9	-0.5	-0.2	-1.8	·	·
Cc1ccc(Nc2ncnc3sc4c(c23)CCCC4)c(C)c1	6.0	0.5	-0.7	11.8	·	·
